Screens: PubChem BioAssay, National Center for Advancing Translational Sciences (NCATS)
An excerpt weighted towards active compounds, which were near 17% of everything screened.
HT1080 IDH1KD tx = toxicity to HT-1080 IDH1 knockdown cells (counter line); HT-1080 IDH1 knockdown viability, ATP luminescence, 48 h; Potency, µM (highest dose often 46.1 µM), inactives show at the top dose activity, negative = toxicity, hits mostly cytotoxic; actives 2% (n = 360,000);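 also: 0% = DMSO wells and -100% = cell-free medium wells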
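Luminescent ATP read-out (CellTiter-Glo, 10 min at room temperature) after 48 h compound exposure at 37 °C gave viability of IDH1-knockdown HT-1080 cells. Activity was normalised to DMSO and cell-free wells, then fitted as concentration-response curves.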
HT1080-NT tox = kills 2HG-producing HT-1080-NT fibrosarcoma cells | AID 686970 | HT-1080-NT fibrosarcoma viability, CellTiter-Glo ATP luminescence, 48 h | actives 1.6% (n = 360,000) | Potency, µM (highest dose often 46.1 µM), for inactives: at the highest dose activity, negative = less viability, most hits filed as cytotoxic;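 also: NT is the 2HG producing partner of a matched IDH1 knockdown line; 0% = DMSO-treated cells and -100% = media-only wells without cells; nearly all actives have a fitted effect of over 55% in size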
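Read-out is CellTiter-Glo luminescence after 10 minutes at room temperature, following 48 hours' compound treatment of HT-1080-NT cells (750 cells/well, RPMI, 5% FBS, 37 degrees C).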
TDP1 cell CPT = growth inhibition of DT40 Tdp1-/-;hTDP1 cells with camptothecin (screen for TDP1 inhibitors) | chicken DT40 Tdp1-/-;hTDP1 cells + 20 nM CPT, ATP luminescence, 48 h | Potency, µM (series often up to 46.2 µM), for inactives: top-dose activity change, negative = growth inhibition, hits mostly inhibitors | actives 12% (n = 420,000); also: % is scaled to controls: 0 for no effect and ±100 for the full control effect; nearly all actives have a fitted effect of over 55% in size
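Cell growth measured by CellTiter-Glo luminescence after a minimum 48 h, 37 C compound exposure with 20 nM CPT in Tdp1-knockout DT40 cells stably expressing hTDP1, seeded 400/well; qHTS titration format.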
HepG2 viability = HepG2 cytotoxicity, counter-screen for TGF-b inhibitors. HepG2 CAGA-GFP viability, ATP luminescence, 18 h. Potency, µM (titrated, usually from 46.1 µM), inactives show at the top dose activity change, negative = cytotoxicity, hits mostly cytotoxic. actives 0.76% (n = 410,000)
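CellTiter-Glo luminescence gave cytotoxicity after 18 hours at 37 degrees C. The cells were HepG2 CAGA-GFP in 1% FBS DMEM, stimulated with 500 pg/mL TGF-beta after compound addition. %Activity was normalised to no-cell wells (complete cell-killing) and DMSO (no toxicity), and curves were fitted and classified.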
DT40 TDP1 no CPT = qHTS for Inhibitors of human tyrosyl-DNA phosphodiesterase 1 (TDP1): qHTS in cells in absence of CPT; DT40 Tdp1-/- hTDP1 cells, no CPT, ATP luminescence, 48 h; Potency, µM (series often up to 46.2 µM), for the others: top-dose activity change, negative = growth inhibition, actives largely listed as inhibitors; actives 15% (n = 420,000); also: % is scaled to controls: 0 for no effect and ±100 for the full control effect; nearly all actives have a fitted effect of over 55% in size
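Readout: luminescence from CellTiter-Glo after 30 min in the dark at RT. Cells: DT40 Tdp1-/- with stable hTDP1, 400/well. Exposure: compounds alone, ≥48 hr, 37 °C.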
TGFb SMAD3 inh = TGF-b pathway inhibition; HepG2 CAGA-GFP TGF-b/SMAD3 reporter, GFP fluorescence, 18 h; TGF-beta stimulated, 500 pg/mL final; Potency, µM (highest dose often 46.1 µM), inactives show top-dose activity, negative = inhibition, most hits filed as inhibitors; actives 1.2% (n = 410,000); AID 588855; also: % is scaled to controls: 0 for no effect and ±100 for the full control effect; nearly all actives have a fitted effect of over 65% in size
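Smad-responsive CAGA-GFP expression was quantified in HEPG2 cells exposed to compounds and 500 pg/mL final TGF-beta for 18 h at 37 degrees C; unstimulated wells defined full inhibition.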
The depositor's hits bear a star; u = inconclusive; x = no result shown; [ ] = another dose, or the depositor's remark. Calls follow the shape of the dose curve; as a rule, active = well fitted curve in the direction sought with a large enough effect; inconclusive = small, poorly fitted or top-dose-only effect, or another doubt; inactive = no such curve, though single readings can be large; an effect the other way counts as inactive or inconclusive. Potency is read from the fitted curve at half-maximal effect.

SMILES	HT1080 IDH1KD tx	HT1080-NT tox	TDP1 cell CPT	HepG2 viability	DT40 TDP1 no CPT	TGFb SMAD3 inh
Cn1ccc2c(N3CCCCCCC3)cc3c(c21)C1CCC3O1 (stereo not drawn)	u	u	u	-21%	21µM*	u
Cc1ccc(S(=O)(=O)/C=C/C#N)cc1	x	x	1.3µM*	x	0.65µM*	x
COc1ccc(Cl)cc1NC(=O)CSC1=Nc2ccccc2C2=NC(CC(=O)NCc3ccc4c(c3)OCO4)C(=O)N12 (stereo not drawn)	x	x	u	-19%	u	-21%
CCn1c(/C=C/Nc2ccccc2)[n+](CC)c2cc(Cl)c(Cl)cc21	u	-17%	2.6µM*	-93%	3.3µM*	u
Cn1c(=O)c2nc(NCc3ccccc3)cnc2n(C)c1=O	13%	-2%	u	6%	13µM*	3%
O=c1oc2ccccc2c(Nc2ccc(O)cc2)c1[N+](=O)[O-]	-17%	-17%	u	-8%	-15%	-14%
CC(C)N(C(=O)[C@H]1C[C@H](CC(=O)NCCc2ccccn2)C(=O)N2CCc3c([nH]c4cc(CCC(=O)N(C)C)ccc34)[C@]12C)C(C)C	3%	4%	-13%	-1%	-14%	-5%
COC(=O)c1ccc(Cl)cc1NC(=O)N1CCCn2nc(C)cc21	x	x	-16%	-2%	-14%	u
O=C1/C(=C\c2cccnc2)SC(=S)N1C1CCS(=O)(=O)C1 (stereo not drawn)	u	-27%	3.7µM*	-16%	18µM*	-14%
CC(C)(C)OC(=O)NCCCC[C@H](NC(=O)c1[nH]cnc1C(=O)Nc1ccc(CNC(=O)OC(C)(C)C)cc1)C(=O)OC(C)(C)C	u	u	5.8µM*	-4%	4.6µM*	-25%
Cc1cncc(NCc2cccc(Cl)c2)n1	8%	-13%	-19%	-12%	-25%	-12%
O=c1[nH]c(=S)[nH]c2c1[C@H](CCc1cccc(Cl)c1)O[C@H](C1CC1)C2	u	-22%	-10%	x	-13%	x
O=C(O)C1CCC(NSc2ccccc2[N+](=O)[O-])CC1 (stereo not drawn)	-2%	1%	2.9µM*	-76%	2.6µM*	-20%
COc1cccc(-c2nc3sc4c(c3c(=O)[nH]2)CCCCC4)c1	21%	24%	u	2%	u	-5%
COc1cccc(-c2nc(CS(=O)(=O)CC(=O)NCc3ccc(C)cc3)c(C)o2)c1	x	x	23µM*	-17%	u	u
O=C(O)CCNC(=O)/C(=C\c1ccco1)NC(=O)c1ccco1	16%	3%	-1%	-19%	8%	5%
CC(C)(C)NC(=O)CON=C1c2ccccc2-c2ccccc21	-1%	-1%	23µM*	10%	23µM*	u
COc1cccc(CSc2nc3n(n2)C(CC(C)C)C(C(=O)Nc2ccccc2C)=C(C)N3)c1 (stereo not drawn)	x	x	u	1%	-38%	1%
O=C(Nc1ccc2nc(SCC(=O)N3CCCC3)sc2c1)c1ccc(F)cc1	x	x	-4%	5%	-19%	-8%
Cc1ccc2nc(-c3ccc(NC(=S)NC(=O)C(C)C)cc3)sc2c1	1.6µM*	2.8µM*	-11%	0%	-13%	-2%
COc1ccc(N2CCN(S(=O)(=O)CCNC(=O)COc3ccccc3F)CC2)cc1	x	x	2%	1%	-26%	-5%
NCCNc1ccc([N+](=O)[O-])c(Sc2nc3ccccc3[nH]2)c1	-21%	0%	u	-9%	16µM*	6%
NC(=O)CC(NC(=O)c1ccc(Br)cc1)c1ccc(N2CCC(Br)CC2)c([N+](=O)[O-])c1 (stereo not drawn)	-14%	-12%	18µM*	-3%	12µM*	u
Cc1c(-c2ccccc2)nc2c(Cl)cccc2c1C(=O)OCC(=O)c1ccc(F)cc1	x	x	u	-1%	5.8µM*	35%
CCCN1CCN(CC2=C(C(=O)OCC)C(c3ccc(Cl)cc3)NC(=O)N2)CC1 (stereo not drawn)	x	x	26µM*	-30%	26µM*	-22%
SMILES	HT1080 IDH1KD tx	HT1080-NT tox	TDP1 cell CPT	HepG2 viability	DT40 TDP1 no CPT	TGFb SMAD3 inh
Cc1ccc(NC(=O)CCl)cc1S(=O)(=O)N1CCCCCC1	8.2µM*	16µM*	2.1µM*	-41%	2.6µM*	u
CC(=O)Nc1cc(-c2ccccc2)cn2c(-c3ccc(F)cc3)cnc12	4%	-1%	u	-1%	u	24%
O=C(NCC1CCN(Cc2cccc(Cl)c2)CC1)Nc1ccc(F)c(Cl)c1	x	x	-85%	-113%	u	22µM*
O=C(Nc1cnn(Cc2ccc(Cl)cc2Cl)c1)c1noc2c1CCCC2	-17%	-12%	u	-2%	u	16µM*
Cc1ccc(O)c(-c2cc(C(F)(F)C(F)F)[nH]n2)c1	u	-22%	u	-17%	16µM*	u
CCN1CCN(C(c2ccc(OC)cc2)c2c(O)cc(C)n(CCOC)c2=O)CC1 (stereo not drawn)	x	x	5%	-8%	6%	-6%
O=C(CCNS(=O)(=O)c1ccc(Br)cc1)NC1CCN(Cc2ccccc2)CC1	-4%	-2%	u	-18%	13µM*	11%
Cc1cc(C)cc(OC(C)C(=O)NCCCn2ccnc2)c1 (stereo not drawn)	-1%	-2%	6%	-6%	0%	-19%
CCOC(=O)c1ccccc1NC(=O)Cn1c(=O)n(CCC(=O)N2CCc3ccccc3C2)c(=O)c2ccccc21	x	x	21µM*	-16%	8.2µM*	u
CCCCCCCCC(=O)NC(NC(=S)N1CCOCC1)C(Cl)(Cl)Cl (stereo not drawn)	11µM*	u	u	-73%	15µM*	u
COc1ccc(-c2cc(C(F)(F)F)nc(NCc3ccc(F)cc3)n2)cc1	x	x	u	-8%	u	u
CCN(CC)C(=O)/C(=C\c1ccc(Br)cc1)NC(=O)c1ccccc1OC	-3%	2%	u	-19%	15µM*	-21%
Cc1csc2nc(COC(=O)c3ccc(F)cc3)cc(=O)n12	x	x	u	-16%	16µM*	-2%
